hNpr1 antagonist: Natriuretic polypeptide receptor (hNpr1) antagonism - Primary qHTS; Atrial natriuretic peptide receptor 1 (Homo sapiens), P16066; Potency, µM (doses to about 46.3 µM), usual class: inhibitors; actives 1.6% (n = 76,000); AID 1347048, 2019; HEK293 hNpr1 GloSensor cGMP, ANP-stimulated luminescence; calls by dose curve; also: nearly all actives have a fitted effect of over 60% in size
Target sequence (P16066 whole entry, looked up): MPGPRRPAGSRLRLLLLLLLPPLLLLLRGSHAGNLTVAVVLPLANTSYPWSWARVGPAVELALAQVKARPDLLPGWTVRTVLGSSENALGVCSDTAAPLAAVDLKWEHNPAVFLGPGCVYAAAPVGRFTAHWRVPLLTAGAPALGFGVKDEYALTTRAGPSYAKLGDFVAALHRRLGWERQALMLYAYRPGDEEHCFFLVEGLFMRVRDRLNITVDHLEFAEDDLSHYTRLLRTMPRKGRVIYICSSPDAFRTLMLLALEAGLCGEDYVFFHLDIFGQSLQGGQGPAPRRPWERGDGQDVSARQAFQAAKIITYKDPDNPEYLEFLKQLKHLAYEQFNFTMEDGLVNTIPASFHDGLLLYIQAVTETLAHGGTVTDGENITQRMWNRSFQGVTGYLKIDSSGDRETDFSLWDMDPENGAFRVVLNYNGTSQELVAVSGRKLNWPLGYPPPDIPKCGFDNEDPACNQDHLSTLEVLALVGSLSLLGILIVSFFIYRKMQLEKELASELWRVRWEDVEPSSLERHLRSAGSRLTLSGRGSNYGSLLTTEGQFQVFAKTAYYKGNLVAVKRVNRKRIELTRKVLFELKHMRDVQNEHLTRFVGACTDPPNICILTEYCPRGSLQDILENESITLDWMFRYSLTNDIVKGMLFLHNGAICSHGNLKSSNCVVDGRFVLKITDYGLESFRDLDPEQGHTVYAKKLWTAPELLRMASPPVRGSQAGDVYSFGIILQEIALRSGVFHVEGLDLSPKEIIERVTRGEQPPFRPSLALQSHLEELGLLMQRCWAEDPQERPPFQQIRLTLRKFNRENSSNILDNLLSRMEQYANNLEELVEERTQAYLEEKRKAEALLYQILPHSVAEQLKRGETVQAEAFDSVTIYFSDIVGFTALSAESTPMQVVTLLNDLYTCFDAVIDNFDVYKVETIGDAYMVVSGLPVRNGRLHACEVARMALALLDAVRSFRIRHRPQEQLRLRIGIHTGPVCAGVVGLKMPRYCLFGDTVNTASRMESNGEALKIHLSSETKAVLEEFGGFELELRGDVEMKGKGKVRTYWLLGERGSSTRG
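HEK293 cells stably expressing human Npr1 and cGMP GloSensor pGS-40F, loaded 2 h with 2% GloSensor reagent, given compound 30 min at room temperature. Luminescence read before and 20 min after 0.1 nM hNppA.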
HEK293 viab: GF-AFC viability counterscreen for inhibitors of alpha-synuclein gene (SNCA) expression; HEK-293-SNCA-luc viability, GF-AFC fluorescence, 24 h; Potency, µM (highest dose often 57.1 µM), actives largely listed as cytotoxic; actives 0.12% (n = 150,000); AID 1671193, 2021; also: nearly all actives have a fitted effect of over 30% in size
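Cytotoxicity counterscreen: after 24 h compound treatment of genome-edited SNCA-luciferase HEK-293 cells, live-cell protease substrate GF-AFC read by fluorescence after 30 min; activity scaled between DMSO (0%) and medium-only (-100%), curves Hill-fitted.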
FLuc inh-1: Firefly luciferase inhibition profiling of diverse chemical library using quantitative high-throughput screening | actives 2.5% (n = 76,000) | Luciferin 4-monooxygenase (Photinus pyralis), P08659 | purified P. pyralis luciferase, luminescence, biochemical | Potency, µM (titrated, usually from 115 µM), usual class: inhibitors; also: nearly all actives have a fitted effect of over 65% in size
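Cell-free enzyme assay, 10nM P. pyralis luciferase, luciferin and ATP each at 10uM. Inhibition profiled over a 6-point titration, read as luminescence.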
NIH3T3 tox: Cytotoxic Profiling in NIH 3T3 Cell Line of Diverse Libraries Using Quantitative High-Throughput Screening. Potency, µM (series often up to 96.7 µM), usual class: inhibitors. actives 4.3% (n = 94,000). NIH 3T3 viability, CellTiter-Glo ATP luminescence, 48-72 h; also: nearly all actives have a fitted effect of over 55% in size
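ATP-dependent luminescence (CellTiter-Glo) served as the viability signal for NIH 3T3 cells treated with compound for 48 or 72 hr at 37 °C.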
SNCA expr inhib: Primary qHTS assay for inhibitors of alpha-synuclein gene (SNCA) expression; actives 0.17% (n = 140,000); HEK-293 SNCA-luciferase knock-in, luminescence, 24 h; Potency, µM (doses to about 57.2 µM), actives largely listed as inhibitors; also: nearly all actives have a fitted effect of over 45% in size
HEK cytotox: Cytotoxic Profiling in HEK 293 Cell Line of Diverse Libraries Using Quantitative High-Throughput Screening | HEK 293 viability, ATP luminescence (CellTiter-Glo), 48-72 h | Potency, µM (highest dose often 115 µM), most hits filed as inhibitors | actives 6.6% (n = 94,000) | AID 1345083, 2018; also: nearly all actives have a fitted effect of over 60% in size
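Pintool-delivered compounds were incubated with HEK 293 cells (250 cells/well) at 37 degree Celsius for 48 or 72 hr. ATP-dependent luminescence (CellTiter-Glo) then reported remaining viable cells.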
FLuc SDR -ATP: Firefly luciferase (FLuc-C-HiBiT) SDR gain of signal screen - without ATP; Purified FLuc-C-HiBiT, Nano-Glo HiBiT luminescence, no ATP; Potency, µM (series often up to 32.7 µM), most hits filed as activators; actives 7.8% (n = 1,300); shares compounds with FLuc inh-1; AID 1963318, 2024; also: nearly all actives have a fitted effect of over 55% in size
FLuc SDR ATP: Firefly luciferase (FLuc-C-HiBiT) SDR gain of signal screen - plus ATP. shares compounds with FLuc inh-1. purified FLuc-C-HiBiT + ATP, HiBiT complementation luminescence. Potency, µM (doses to about 32.7 µM), hits mostly activators. actives 8.7% (n = 1,300). AID 1963319, 2024;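 also: signal reports ligand binding via conformational change of the enzyme rather than luciferase catalysis; nearly all actives have a fitted effect of over 55% in size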
FLuc inh-2: Firefly luciferase (FLuc-C-HiBiT) enzymatic inhibition screen - Functional assay. shares compounds with FLuc inh-1. purified FLuc-C-HiBiT enzyme, luciferin luminescence. Potency, µM (series often up to 32.7 µM), actives largely listed as inhibitors. actives 42% (n = 1,300). AID 1963320, 2024; also: nearly all actives have a fitted effect of over 70% in size
Large screens that a line does not name were inactive (follow-up assays come after a bar, where shown). Hits are enriched below; roughly 7.4% of the tested compounds scored in any of these assays. Unless noted, calls follow the shape of the dose curve; as a rule, active = well fitted curve in the direction sought with a large enough effect; inconclusive = small, poorly fitted or top-dose-only effect, or another doubt; inactive = no such curve, though single readings can be large; an effect the other way counts as inactive or inconclusive.

COc1ccc(CNC(=O)[C@@H]2Cc3cn(CC4CC4)c4cccc(c34)[C@H](CC(C)C)N2)cc1	NIH3T3 tox inconclusive, HEK cytotox inconclusive
CCCN1CCc2nc(C(=O)Nc3ccccc3)oc2CC1	none (no result: hNpr1 antagonist, HEK293 viab, FLuc inh-1, NIH3T3 tox, SNCA expr inhib, HEK cytotox) | FLuc SDR -ATP inactive | FLuc SDR ATP inactive | FLuc inh-2 inconclusive
CC(=O)N1CCNc2cc(-c3cccc(F)c3)ncc2C1	none (no result: hNpr1 antagonist, HEK293 viab, FLuc inh-1, NIH3T3 tox, SNCA expr inhib, HEK cytotox) | FLuc SDR -ATP inactive | FLuc SDR ATP inactive | FLuc inh-2 inconclusive
Cc1ccc(C(=O)NC2CCN(C(=O)c3ccc(-c4cccs4)cc3)CC2)cc1	HEK cytotox inconclusive (no result: hNpr1 antagonist, FLuc inh-1)
O=C(NCCc1ccccc1)c1cn2cc(-c3ccc(F)cc3)sc2n1	NIH3T3 tox inconclusive, HEK cytotox inconclusive (no result: hNpr1 antagonist, FLuc inh-1)
CC(=O)Nc1cccc(-c2ccc(COc3ccc4c(cnn4CCC(=O)O)c3)cc2)c1	FLuc inh-1 0.71µM, NIH3T3 tox inconclusive, HEK cytotox inconclusive | FLuc SDR -ATP inconclusive | FLuc SDR ATP inconclusive | FLuc inh-2 1µM
O=C(Nc1ccccc1)c1nc2c(o1)CCN(Cc1cccnc1)CC2	hNpr1 antagonist 18µM, FLuc inh-1 0.35µM, NIH3T3 tox inconclusive, HEK cytotox 79µM | FLuc SDR -ATP inconclusive | FLuc SDR ATP inconclusive | FLuc inh-2 5.7µM
COc1ccc(CNC(=O)c2nc(-c3ccccc3OC)cc3c2ccn3C)cc1OC	HEK cytotox inconclusive
COc1ccc(-c2cc(N3CCCC(NC(=O)c4ccc(OC)c(OC)c4)C3)n[nH]2)cc1 (stereo not given)	FLuc inh-1 3.16µM, NIH3T3 tox inconclusive, HEK cytotox inconclusive | FLuc SDR -ATP inconclusive | FLuc SDR ATP inconclusive | FLuc inh-2 3.94µM
COc1ccc(C(=O)Nc2ccc3n(c2=O)C[C@H]2C[C@@H]3CN(C(=O)CCCC(=O)O)C2)cc1	FLuc inh-1 13µM | FLuc SDR -ATP inconclusive | FLuc SDR ATP inactive | FLuc inh-2 inconclusive
Cn1cc(/C=C2\C(=O)Nc3cccnc32)c2ccccc21	none (no result: hNpr1 antagonist, HEK293 viab, FLuc inh-1, NIH3T3 tox, SNCA expr inhib, HEK cytotox) | FLuc SDR -ATP inactive | FLuc SDR ATP inactive | FLuc inh-2 inconclusive
Cc1ccc(Cl)cc1NC(=O)c1cc(-c2ccc3c(c2)OCCO3)on1	SNCA expr inhib inconclusive (no result: hNpr1 antagonist, FLuc inh-1, NIH3T3 tox, HEK cytotox) | FLuc SDR -ATP inconclusive | FLuc SDR ATP inconclusive | FLuc inh-2 1.8µM
Cc1cc(-c2cc3c(cn2)CN(Cc2nccn2C)CCN3)ccn1	none (no result: hNpr1 antagonist, HEK293 viab, FLuc inh-1, NIH3T3 tox, SNCA expr inhib, HEK cytotox) | FLuc SDR -ATP inactive | FLuc SDR ATP inactive | FLuc inh-2 inconclusive
COc1ccc(C(=O)NC2CCCN(c3cc(-c4ccc(F)cc4)[nH]n3)C2)cc1OC (stereo not given)	FLuc inh-1 12.6µM, HEK cytotox inconclusive | FLuc SDR -ATP inactive | FLuc SDR ATP inactive | FLuc inh-2 inconclusive
O=C(Nc1cccnc1)c1nc2c(o1)CCN(Cc1cccc(O)c1)CC2	hNpr1 antagonist inconclusive, FLuc inh-1 4µM, HEK cytotox inconclusive | FLuc SDR -ATP inactive | FLuc SDR ATP inactive | FLuc inh-2 inconclusive
COc1cccc2cc(-c3nnc(-c4ccc(Cl)cc4)o3)c(=O)oc12	none (no result: hNpr1 antagonist, FLuc inh-1, NIH3T3 tox, HEK cytotox) | FLuc SDR -ATP inactive | FLuc SDR ATP inconclusive | FLuc inh-2 inconclusive
O=C(C1CCCC1)N1CCC(n2c(=O)[nH]c3ccccc32)CC1	none (no result: hNpr1 antagonist, FLuc inh-1)
Cc1noc(C)c1CN1CCc2nc(C(=O)Nc3ccccc3)oc2CC1	hNpr1 antagonist 18µM, FLuc inh-1 11µM, NIH3T3 tox inconclusive, HEK cytotox inconclusive | FLuc SDR -ATP inactive | FLuc SDR ATP inactive | FLuc inh-2 inactive
O=C(NCC1CN(Cc2cccnc2)CC12CN(c1ccccc1)C2)Nc1ccccc1 (stereo not given)	HEK cytotox inconclusive
COc1cccc(CN2CCNc3cc(-c4ccnc(C)c4)ncc3C2)c1	FLuc inh-1 14µM, NIH3T3 tox inconclusive, HEK cytotox 71µM | FLuc SDR -ATP inactive | FLuc SDR ATP inactive | FLuc inh-2 inconclusive
O=C(NC1CCOCC1)[C@@H]1CCCN1c1ccnc2ccnn12	none (no result: hNpr1 antagonist, HEK293 viab, FLuc inh-1, SNCA expr inhib)
Cc1ccc(-c2nccn3cc(C(=O)O)nc23)cc1	NIH3T3 tox inconclusive, SNCA expr inhib inconclusive
O=C(Nc1ccccc1C(=O)O)c1ccccc1	none (no result: hNpr1 antagonist, HEK293 viab, FLuc inh-1, NIH3T3 tox, SNCA expr inhib, HEK cytotox) | FLuc SDR -ATP inactive | FLuc SDR ATP inactive | FLuc inh-2 inconclusive
OCc1cn(CC2CCN(c3ncnc4nc[nH]c34)CC2)nn1	none | FLuc SDR -ATP inactive | FLuc SDR ATP inactive | FLuc inh-2 inactive
Cc1c(-c2ccc(F)cc2)[nH]c2ccc(CNC(=O)CN3CCOC3=O)cc12	FLuc inh-1 13µM, NIH3T3 tox inconclusive, HEK cytotox inconclusive | FLuc SDR -ATP inactive | FLuc SDR ATP inactive | FLuc inh-2 inconclusive
O=C(c1ccc(=O)[nH]c1)N1CCCC(CCc2cccc(C(F)(F)F)c2)C1 (stereo not given)	NIH3T3 tox inconclusive, HEK cytotox inconclusive
O=C([C@@H]1C[C@H](F)CN1C(=O)C1(c2ccccc2)CC1)N1CCCCC1	none (no result: hNpr1 antagonist, FLuc inh-1)
Cc1ccc(C(=O)Nc2ccccc2C(=O)O)cc1S(=O)(=O)N1CCCCCC1	none (no result: hNpr1 antagonist, FLuc inh-1, NIH3T3 tox, HEK cytotox) | FLuc SDR -ATP inconclusive | FLuc SDR ATP inconclusive | FLuc inh-2 2.8µM

Source: PubChem
